# Bioassay records (PubChem BioAssay)
# The full list was thinned out, with hits kept by preference.
# RmlC RmlD mix = inhibitors of RmlC and RmlD coupled enzymes; AID 1532; inhibition, % at 5.5 µM; RmlC/RmlD coupled enzyme inhibition, 384-well mixture HTS; 110,000 tested, 0.39% active; in the data active = inhibition above about 30%, passing the limit was not always enough
# HIV RNase H inh-1 = blocks HIV-1 RNase H cleavage of RNA/DNA duplex; RT-RNase H RNA/DNA duplex cleavage, fluorescence; AID 565; inhibition, % at 10 µM; P04585; 65,000 tested, 1.9% active; in the data active = inhibition above about 50%
# HIV RNase H inh-2 = confirmation of HIV-1 reverse transcriptase RNase H inhibitors. Recombinant RT RNase H, fluorescent RNA/DNA duplex cleavage. inhibition, % at 10 µM. AID 651. 1,000 tested, 39% active. shares compounds with HIV RNase H inh-1; in the data active = inhibition above about 48%
# * marks the source's active call; other numbers are inactive results; ? = inconclusive; / = not tested or not shown; + = active, no number.
SMILES,RmlC RmlD mix,HIV RNase H inh-1,HIV RNase H inh-2
CCCCCn1c(=O)c(C(=O)NCc2ccncc2)c(O)c2ccccc21,4.0,82.7*,56.8*
Cc1ccccc1-c1nnc(NC(=O)CSc2nc3ccccc3s2)s1,11.1,/,/
COc1cccc(C(=O)Nc2ccc(-c3nc4ccccc4o3)c(O)c2)c1,-159.6,66.1*,24.1
Cc1nn2c(-c3cccc(NC(=O)CSc4nc5ccccc5o4)c3)nnc2c2ccccc12,13.3,88.5*,66.4*
COc1cc(-c2nnc3sc(Cc4ccc(Cl)cc4)nn23)cc(OC)c1OC,/,56.4*,91.6*
Cc1c(OCC(F)(F)F)ccnc1CS(=O)c1nc2ccccc2[nH]1 (stereo unspecified),5.6,73.9*,32.7
COCCCNC(=O)C1CCCN(C(=O)Nc2ccc(OC)cc2)C1 (stereo unspecified),2.3,-21.5,/
C[C@H]1CCC[C@]2(O[C@H](CCO)C[C@@H](O)[C@@H]2O)O1,5.4,/,/
CCc1c(O)cc2n(c1=O)-c1ccc(Cl)cc1C2(C)C,14.8,/,/
COc1ccc(CCNC(=O)C(=O)N2CCCCC2)cc1OC,7.8,/,/
COc1cccc(-c2nnc(NC(=O)c3cccc(F)c3)o2)c1,-5.9,-0.6,/
c1ccc(Cn2ncc3ccccc32)cc1,8.5,-51.5,/
O=C(Nc1nc(-c2cc3ccccc3oc2=O)cs1)c1ccco1,-49.4,-1.4,/
O=C(Nc1ccc(Oc2cccnc2)cc1)c1ccccc1F,8.7,/,/
Cc1c(NC(=O)c2ccc3c(c2)OCO3)c(=O)n(-c2ccccc2)n1C,-6.3,0.4,/
Cc1ccc(NC(=O)CSc2nnc(-c3ccncc3)n2N)cc1C,-14.6,1.6,/
CCN(CC)CCCN1C=C2C(=O)C(C)(OC(=O)C3CCCC3)C(=O)C=C2C=C1c1ccsc1 (stereo unspecified),150.5,/,/
CC(OC(=O)c1cc(=O)[nH]c2ccccc12)c1ccccc1 (stereo unspecified),-6.6,-80.5,/
CCN(C(=O)c1c(C)cc(=O)oc1C)c1ccc2c(c1)OCO2,-8.0,/,/
CC1C/C(=N\NC(=S)NC(C)C)CC(C)(C)C1 (stereo unspecified),5.8,/,/
O=C(Oc1ccc(-c2cnc3ccccc3n2)cc1)c1ccco1,-15.4,72.6*,?
O=C1C2C3C=CC(C3)C2C(=O)N1CNc1ccc(O)cc1 (stereo unspecified),?,80.2*,15.7
Cc1oc(CC(C)C)c(CN)c1C(=O)O,-15.3,/,/
O=C(NC1CCCC1)c1sc(=S)n2c1[nH]c(=O)c1ccccc12,4.7,29.6,/
CCOC(=O)c1sc(=S)n(-c2ccc(Cl)cc2)c1C,4.6,/,/
SMILES,RmlC RmlD mix,HIV RNase H inh-1,HIV RNase H inh-2
CC(C)n1c(SCC(N)=O)nc2c1c(=O)[nH]c(=O)n2C,11.3,60.6*,4.2
N#CC1=C2SCN(c3ccc(F)cc3)CN2C(=O)CC1c1cccc(F)c1 (stereo unspecified),6.0,51.3*,/
Cc1ccc2nc3c(cc(C(=O)NCC4CCCO4)n3C)c(=O)n2c1 (stereo unspecified),102.9*,1.8,/
CC1(C)Cc2nc(N3CCOCC3)c(C#N)cc2CO1,-39.7,-8.4,/
COc1ccc(C2SCC(=O)Nc3c2c(C)nn3-c2ccccc2)cc1 (stereo unspecified),13.2,/,/
CC(=O)N1CCc2cc(S(=O)(=O)NC(Cc3ccccc3)C(=O)Nc3cc(C)ccn3)ccc21 (stereo unspecified),3.0,/,/
Cc1cc(C)c2c(=O)n(CC(=O)NCCCN3CCOCC3)sc2n1,16.2,89.6*,76.9*
Cc1cc(OC(=O)c2c(C)cc(OC(=O)c3c(C)cc(O)cc3O)cc2O)cc(O)c1C(=O)O,11.8,/,/
CCOC(=O)c1sc(=S)n(-c2ccccc2Cl)c1SC,23.1,/,/
C/C(=N/NC(=O)c1cccs1)c1ccc(NC(=O)COc2ccc(Cl)cc2)cc1,34.2,/,/
COc1ccc(C2CC(=O)N3CN(c4ccc(C)c(Cl)c4)CSC3=C2C#N)cc1OC (stereo unspecified),-11.2,18.1,/
O=c1/c(=C\c2cccn2-c2ccccc2)sc2nc3ccccc3n12,-1.4,89.4*,60.7*
COc1ccc(NC(=O)c2cc(-c3cc(C)ccc3O)n[nH]2)cc1Cl,4.5,50.7*,5.3
CN(C)c1ccc(N=Cc2c(O)n(CCC3=CCCCC3)c(=O)[nH]c2=O)cc1,-13.7,58.5*,51.2*
C=CCOC(=O)COc1ccc2c(C)c(CC)c(=O)oc2c1,9.8,-12.9,/
COc1cc(OC)c(C(=O)CCCN2CCCC2)c(OC)c1,-11.5,/,/
O=C(CSc1nnnn1-c1ccccc1)Nc1nsc(-c2ccccc2)n1,11.0,-6.3,/
COC(=O)c1cc(NC(=O)CC2NC3CCCCC3NC2=O)cc(C(=O)OC)c1 (stereo unspecified),7.5,/,/
Nc1ccc2nc(-c3ccccc3)[nH]c2c1,100.0,/,/
O=C(CC(C(=O)N1CCc2ccccc21)n1ccnc1)N1CCc2ccccc2C1 (stereo unspecified),/,1.2,/
COc1cc(C2c3c(oc4ccc(Cl)cc4c3=O)C(=O)N2Cc2ccco2)cc(OC)c1OC (stereo unspecified),/,29.2,/
COC(=O)c1ccc(CSc2nnnn2-c2ccc(C)cc2C)o1,-1.6,-33.3,/
COC(=O)CSc1nc2c(c(=O)n(C)c(=O)n2C)n1CCC(C)C,-7.6,74.5*,24.2
CC(=O)Nc1sc2c(c1C#N)CCCC2,-32.5,/,/
COc1cc(-c2nnc(SCc3cc(=O)oc4cc(O)c(O)cc34)o2)cc(OC)c1OC,-2.7,/,/
SMILES,RmlC RmlD mix,HIV RNase H inh-1,HIV RNase H inh-2
CC[C@H](C)/C=C/C1=CC2=C(Cl)C(=O)[C@@]3(C)OC(=O)C(C(=O)[C@H](C)[C@@H](C)O)=C3C2=CO1,-10.4,/,/
CCCCS/C(=C(/C#N)C(N)=O)c1cc2c([nH]1)CCCC2,-10.0,81.1*,-0.2
CC(C)(NCc1ccccc1Cl)C(=O)O,/,0.6,/
O=C(Nc1nc(-c2ccncc2)cs1)c1ccco1,-7.1,58.6*,55.7*
COc1cccc(CN2C(=O)[C@@H]3Cc4c([nH]c5ccccc45)C(C)(C)N3C2=O)c1,-18.6,/,/
Cc1ccccc1OCc1nc(-c2ccc(NC(=O)c3ccc4c(c3)OCO4)cc2)no1,-7.5,74.6*,86.6*
CC(C)C(C)(C#N)NC(=O)CSc1nnc(-c2ccccc2)o1 (stereo unspecified),-11.5,/,/
O=C1CC(N2CCN(S(=O)(=O)c3cccc(C(F)(F)F)c3)CC2)C(=O)N1Cc1ccccc1 (stereo unspecified),-0.4,5.4,/
CNC(=O)CN(C)S(=O)(=O)c1ccc(F)cc1,-0.1,/,/
CCn1c(SCC(=O)Nc2nccs2)nnc1-c1cc2cccc(OC)c2o1,14.5,2.1,/
N#Cc1c(NC(=O)CN2CCN(S(=O)(=O)c3ccc4c(c3)OCCO4)CC2)sc2c1CCC2,-12.0,70.0*,77.9*
Nc1nc(NC(=O)c2cccc(S(=O)(=O)N3CCCCCC3)c2)nc(-c2ccccc2)n1,6.2,66.3*,9.0
Cc1cccc(NC(=O)c2ccccc2Br)n1,6.8,63.2*,20.3
CCO[C@@H]1OC(C(=O)N2CCN(C)CC2)=C[C@H](c2coc3ccccc3c2=O)[C@H]1CCCO,7.4,/,/
Cc1ccc(-c2nc3ccccc3o2)cc1NC(=O)c1ccc2c(c1)OCO2,-0.5,61.8*,14.0
Cc1ccc(S(=O)(=O)CCC(=O)NCc2ccco2)cc1,-7.4,/,/
CCn1c(=O)c2c(nc(SCC(=O)NCC3CCCO3)n2C)n(C)c1=O (stereo unspecified),6.5,-8.9,/
